Pf growth 48h – inhibits P. falciparum growth in the first generation, 48 h | P. falciparum luciferase growth in erythrocytes, 48 h | Potency, µM (highest dose often 28.7 µM), usual class: inhibitors | 310,000 compounds, 5.9% hits
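Luciferase-expressing P. falciparum in infected erythrocytes (2% hematocrit, 0.1% parasitemia final) in RPMI 1640/0.5% Albumax were exposed to compound for 48 hours at 37 C, 5% CO2; growth read as luminescence.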
CHX counter – affects cycloheximide protein synthesis inhibition readout, counter-screen; max response, %; cell reporter, cycloheximide protein synthesis inhibition counterscreen; 300,000 compounds, 12% hits; in the data active = max response mostly above about 13%, no sharp cut-off; inactive = mostly below about 14%; note: read at 38.3 µM for the half of the compounds with a filed dose
Lassa entry inh – inhibitors of Lassa virus binding or cell entry; 300,000 compounds, 1.2% hits; AID 540256; Potency, µM (top dose mostly 37.9 µM), hits mostly inhibitors; Lassa virus pseudotype entry inhibition, cell reporter; calls by dose curve; tested in HEK293 cells; note: nearly all actives have a fitted effect of over 50% in size
MARV entry inh – inhibitors of Marburg virus binding or cell entry; Marburg virus pseudotyped entry inhibition, cell reporter; Potency, µM (series often up to 37.8 µM), usual class: inhibitors; 300,000 compounds, 1.8% hits; calls by dose curve; tested in HEK293 cells
Shiga inhibitor – inhibitors of Shiga toxin in Vero cells; Vero cells, Shiga toxin protein synthesis inhibition reporter; inhibition, % at 38.7 µM; 290,000 compounds, 9.2% hits; AID 2315; in the data active = inhibition mostly above about 28%, no sharp cut-off; inactive = mostly below about 43%
Pf growth 96h – P. falciparum growth inhibition at 96 hours. P. falciparum luciferase reporter growth, 96 h. Potency, µM (doses to about 28.7 µM), hits mostly inhibitors. 320,000 compounds, 6.9% hits. AID 504834
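P. falciparum expressing integrated firefly luciferase, in erythrocytes at 2% hematocrit, 0.05% parasitemia, incubated with compounds 96 h at 37 C, 5% CO2. Growth inhibition read as loss of luminescence; two-generation exposure targets delayed-death apicoplast inhibitors.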
Large screens that a line does not name were inactive. Shown are actives, neighbours in structure and some others; about 19% of the full set was active somewhere. Unless noted, calls come from the whole dose curve; as a rule, active = well fitted inhibition curve with a large enough effect; inconclusive = small, poorly fitted or top-dose-only effect, or another doubt; inactive = no such curve, though single readings can be large or run the other way.

COc1ccc(C2=NS(=O)(=O)N(C)C(C(=O)Nc3cc(C)ccc3O)=C2)cc1OC	MARV entry inh inconclusive, Pf growth 96h inconclusive
COC(=O)c1ccc(NC(=O)CCOc2ccccc2)cc1	CHX counter 22
COc1ccc(C(=O)N2CCC(c3ccccc3)CC2)c(OC)c1OC	none
COc1ccc(NC(=O)COC(=O)c2c(-c3ccccc3)noc2C)cc1	Pf growth 48h inconclusive, Pf growth 96h 10µM
CC(=O)C1=C(O)C(=O)N(Cc2ccccc2)C1c1ccc(Cl)cc1 (stereo not drawn)	none
Nc1cc(N)nc(SCC(=O)NNC(=O)Cc2ccccc2)n1	none
COc1n[nH]c(C(=O)NCc2ccccc2)c1[N+](=O)[O-]	none
Cc1ccccc1-c1nc(C(N)=O)c2c(n1)n(-c1ccc3c(c1)OCO3)c(=O)n2C	MARV entry inh inconclusive (no result: Pf growth 48h, CHX counter, Shiga inhibitor, Pf growth 96h)
Cc1occc1-c1nnc(SCC(=O)c2ccc(Cl)cc2)n1CC1CCCO1 (stereo not drawn)	Lassa entry inh inconclusive
COc1cc(/C=C2\C[C@H]3[C@@H]4CC=C5C[C@@H](N6CCCC6)CC[C@]5(C)[C@H]4CC[C@]3(C)[C@H]2O)cc(OC)c1OC	MARV entry inh 10µM (no result: Pf growth 48h, CHX counter, Shiga inhibitor, Pf growth 96h)
COc1cc2c(cc1OC)CN(C(=O)c1nn(Cc3ccccc3)c(=O)c3ccccc13)CC2	Pf growth 48h 10µM, Lassa entry inh inconclusive, MARV entry inh inconclusive, Pf growth 96h inconclusive (no result: CHX counter, Shiga inhibitor)
CSc1ccc(C(=O)NC2CCSc3ccccc32)cc1 (stereo not drawn)	CHX counter 11, Pf growth 96h inconclusive
COC(=O)c1ccc(C(=O)OC)nc1	none
CC(C)CCN1CCN(Cc2ccoc2)CC1CCO (stereo not drawn)	none (no result: Lassa entry inh, MARV entry inh)
CCOc1ccc(CC(=O)OCN2C(=O)c3ccccc3C2=O)cc1	none
Cc1ccccc1C(=O)N1CCC(c2nc(-c3ccc(S(=O)(=O)N4CCCC4)cc3)no2)CC1	none (no result: Pf growth 48h, CHX counter, Shiga inhibitor, Pf growth 96h)
COc1cc(O)cc2c1C(=O)O[C@@H](C)CCCC(=O)CCCCC2	none (no result: Pf growth 48h, Lassa entry inh, MARV entry inh)
COc1ccc(-c2nc(CS(=O)CC(=O)NCc3ccc4c(c3)OCO4)c(C)o2)cc1 (stereo not drawn)	Pf growth 96h 4.7µM (no result: Pf growth 48h, Lassa entry inh)
Cc1cc2oc(=O)cc(CN3CCC(C)CC3)c2cc1C	Pf growth 48h inconclusive, CHX counter 20, Pf growth 96h inconclusive (no result: Lassa entry inh, MARV entry inh)
CCOc1ccccc1NC(=O)Nc1ccc2c(c1)CCC2	CHX counter 39, Shiga inhibitor 54, Pf growth 96h inconclusive (no result: Lassa entry inh, MARV entry inh)
COc1ccc(OCC(O)CN(CC(O)COc2ccc(OC)cc2)c2cccc(O)c2)cc1 (stereo not drawn)	Pf growth 48h inconclusive, CHX counter 18.7, Pf growth 96h inconclusive (no result: Lassa entry inh, MARV entry inh)
CC1(C)C(c2ccccn2)=[N+]([O-])C(C)(C)N1O	Pf growth 96h inconclusive
CCCn1c(N)c(C(=O)CSc2nnc(-c3c[nH]c4ccccc34)n2C2CC2)c(=O)[nH]c1=O	none (no result: Pf growth 48h, CHX counter, Shiga inhibitor, Pf growth 96h)
CN(C)C(CNC(=O)c1ccc(Cl)c(S(=O)(=O)N2CCCCCC2)c1)c1ccccc1 (stereo not drawn)	Pf growth 48h 5.2µM, Pf growth 96h inconclusive (no result: CHX counter, Lassa entry inh, MARV entry inh, Shiga inhibitor)
COCCNC(=O)C(c1ccc(C)cc1)N(C(=O)CCC(=O)Nc1ccccn1)c1ccccc1C (stereo not drawn)	MARV entry inh inconclusive, Pf growth 96h 8.28µM
CC(=O)c1sc(NC(=O)C(C)C)nc1C	MARV entry inh inconclusive
COc1cccc(OC)c1C(=O)Nc1ccc(N2CCN(C(=O)c3ccco3)CC2)cc1	Pf growth 96h inconclusive (no result: Lassa entry inh)
Cc1ccc(C)n1-n1c(C)nc2sc(-c3ccccc3)cc2c1=O	Pf growth 48h inconclusive, CHX counter 45, Lassa entry inh inconclusive, MARV entry inh inconclusive, Shiga inhibitor 73
O=C1CSC(c2ccccc2[N+](=O)[O-])N1c1cccc(F)c1 (stereo not drawn)	Pf growth 96h 2.3µM
CNC(=O)C1Cc2ccccc2CN1S(=O)(=O)c1cccs1 (stereo not drawn)	MARV entry inh inconclusive
C/C(=N/NS(=O)(=O)c1ccc(Cl)cc1)c1cccc(NC(=O)c2ccc(Cl)cc2Cl)c1	Pf growth 48h inconclusive, CHX counter 33, MARV entry inh inconclusive, Shiga inhibitor 84
CCCC(=O)Nc1nc2ccc(C(=O)OCC)cc2s1	CHX counter 26, Shiga inhibitor 73, Pf growth 96h inconclusive (no result: Lassa entry inh, MARV entry inh)
O=C(CCCOc1ccccc1)NCCc1ccccc1	CHX counter 14, Pf growth 96h inconclusive
O=C1c2ccncc2C(=O)N1CNc1ccc(Cl)cc1	none
Nc1ccc2nc(N)sc2c1	none (no result: Pf growth 48h, CHX counter, Shiga inhibitor, Pf growth 96h)
CCN(CC)c1ccc(NC(=O)c2ccccc2)cc1S(=O)(=O)Nc1ccccc1OC	Pf growth 48h 1.5µM, MARV entry inh inconclusive, Pf growth 96h inconclusive
Nc1ccccc1Nc1ccccc1	Pf growth 96h inconclusive
Cc1ccc(C(=O)NC(=S)N(C)C2CCCCC2)cc1	CHX counter 50, Shiga inhibitor 126, Pf growth 96h inconclusive (no result: Lassa entry inh, MARV entry inh)
Cc1nonc1CC(=O)N1CCc2c([nH]c3ccccc23)C1c1ccccc1F (stereo not drawn)	MARV entry inh inconclusive, Pf growth 96h inconclusive
C=CCc1cccc(CNc2cnc3ccccc3c2)c1O	Pf growth 48h inconclusive, CHX counter 17, Shiga inhibitor 20 (no result: Lassa entry inh, MARV entry inh)
Cc1cc(CNC(=O)Cc2c(F)cccc2Cl)nn1C	CHX counter 18, Shiga inhibitor 34 (no result: Pf growth 96h)
CCn1c2ccccc2c2nc3cc(S(=O)(=O)N4CCOCC4)ccc3nc21	Lassa entry inh inconclusive, MARV entry inh inconclusive (no result: Pf growth 48h)
CCOC(=O)c1cc2c(=O)n3ccccc3nc2n(CC(C)C)c1=NC(=O)c1ccco1	Pf growth 48h 10µM (no result: Pf growth 96h)
Cc1c(O)ccc(C(=O)CN2CCN(Cc3ccc4c(c3)OCO4)CC2)c1O	Pf growth 96h 11.7µM
CCOC(=O)COc1cc2c3c(c(=O)oc2cc1C)CCCC3	none (no result: Pf growth 96h)
CC(C)(C)CC(C)(C)c1ccc(OCCOCC[N+](C)(C)Cc2ccccc2)cc1	Pf growth 48h 0.928µM, Pf growth 96h 0.465µM (no result: CHX counter, Lassa entry inh, MARV entry inh, Shiga inhibitor)
CC1(C)CCCN1CCC(C(N)=O)(c1ccccc1)c1ccccc1	MARV entry inh inconclusive (no result: Pf growth 48h, CHX counter, Shiga inhibitor, Pf growth 96h)
Cc1cccc(NC(=O)Cc2c(F)cccc2Cl)n1	CHX counter 28, MARV entry inh inconclusive, Shiga inhibitor 112, Pf growth 96h inconclusive
Cc1ccnc(NCc2ccccc2O)c1	CHX counter 14 (no result: Shiga inhibitor)
CCOC(=O)C1=CC[C@@H](c2cc3ccc(OC)cc3n2C)N(S(=O)(=O)c2ccc(C)cc2)[C@H]1C(=O)OCC	Pf growth 96h inconclusive (no result: CHX counter, Lassa entry inh, MARV entry inh, Shiga inhibitor)
COc1ccccc1NS(=O)(=O)c1ccc2c(c1)OCCO2	none
Nc1nc(-c2ccc3c(c2)NC(=O)CO3)cs1	none (no result: Pf growth 96h)
COc1cc(C(=O)NCCOc2cc(C)ccc2C(C)C)cc(OC)c1OC	Lassa entry inh 2.8µM, MARV entry inh 3.2µM
